Compound activity (PubChem BioAssay)
IL-1B inflam inh – blocks inflammasome-driven IL-1 beta release | activity change, % at 57.5 µM | 360,000 tested, 4.7% active | THP-1 LPS/ATP IL-1B secretion, AlphaLISA, 16 h; stronger effect = lower value | AID 743279; in the data active means activity change below about -50%; inconclusive means mostly about -30% to -49%; further: on the % scale 0 is the no-effect control and ±100 the full control effect
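Secreted IL-1B measured by AlphaLISA bead assay after 16 h compound exposure of THP-1 cells; compounds (final up to 57.5 uM) added 1 h before LPS (250 ng/mL) and ATP (1.25 mM) stimulation; lower signal means less secretion.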
ASM inhibitor – human S-ASM enzyme inhibition; Potency, µM (series often up to 57.5 µM), for inactives: top-dose activity change, negative = inhibition, most hits filed as inhibitors; 340,000 tested, 0.006% active; placental ASM, HMU-PC fluorogenic substrate, 60 min; further: potency means the concentration at half of the fitted maximal effect
Target sequence (P17405 47-631 limits assumed): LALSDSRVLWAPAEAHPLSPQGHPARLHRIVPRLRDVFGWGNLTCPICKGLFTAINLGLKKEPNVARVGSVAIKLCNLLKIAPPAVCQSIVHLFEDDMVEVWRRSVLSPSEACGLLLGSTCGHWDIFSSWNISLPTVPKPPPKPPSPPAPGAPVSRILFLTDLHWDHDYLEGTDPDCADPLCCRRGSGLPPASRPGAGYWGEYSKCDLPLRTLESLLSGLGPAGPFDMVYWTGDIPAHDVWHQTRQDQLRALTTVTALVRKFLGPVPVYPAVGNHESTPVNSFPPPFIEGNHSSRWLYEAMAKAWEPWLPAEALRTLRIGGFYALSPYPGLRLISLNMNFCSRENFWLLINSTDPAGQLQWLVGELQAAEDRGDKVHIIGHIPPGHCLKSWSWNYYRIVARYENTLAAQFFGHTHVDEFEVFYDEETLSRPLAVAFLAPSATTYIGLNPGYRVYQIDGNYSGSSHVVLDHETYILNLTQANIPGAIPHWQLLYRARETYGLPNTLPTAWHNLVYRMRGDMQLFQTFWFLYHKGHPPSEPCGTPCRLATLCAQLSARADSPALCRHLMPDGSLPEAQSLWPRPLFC
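Human placenta-derived ASM enzyme was preincubated with compound for 10 minutes at room temperature, then given fluorogenic substrate HMU-PC0 (9 uM final) for 60 minutes at 37 °C; a pH 10 stop preceded fluorescence reading at Ex 386/Em 447 nm.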
DT40 TDP1 CPT – DT40-hTDP1 cell growth loss with CPT; 420,000 tested, 12% active; AID 686979; Potency, µM (highest dose often 46.2 µM), inactives show at the highest dose activity change, negative = growth inhibition, usual class: inhibitors; chicken DT40 Tdp1-/-;hTDP1 cells + 20 nM CPT, ATP luminescence, 48 h; further: potency means the concentration at half of the fitted maximal effect; on the % scale 0 is the no-effect control and ±100 the full control effect; nearly all actives have a fitted effect of over 55% in size
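Chicken DT40 Tdp1-/- cells complemented with human TDP1, 400 cells/well, exposed to compounds plus 20 nM camptothecin for at least 48 h at 37 C; viability read as ATP content by CellTiter-Glo luminescence.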
TGFb inhibitor – TGF-b pathway inhibition | Potency, µM (highest dose often 46.1 µM), without a hit: top-dose activity, negative = inhibition, hits mostly inhibitors | 410,000 tested, 1.2% active | HepG2 CAGA-GFP TGF-b/SMAD3 reporter, GFP fluorescence, 18 h; TGF-beta stimulated, 500 pg/mL final; further: potency means the concentration at half of the fitted maximal effect; on the % scale 0 is the no-effect control and ±100 the full control effect; nearly all actives have a fitted effect of over 65% in size
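HEPG2 CAGA-GFP, 1000 cells/well; 2 h settle, 37 C; cpd via pin tool; TGF-b 500 pg/mL final; 18 h, 37 C; GFP imaging ex488/em500-530; %Activity normalised to -TGF-b and +DMSO controls; CRC fit, curve class.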
HepG2 tox – counter-screen for TGF-b inhibitors: cytotoxicity in HepG2 cells; HepG2 CAGA-GFP viability, ATP luminescence, 18 h; Potency, µM (titrated, usually from 46.1 µM), for inactives: at the top dose activity change, negative = cytotoxicity, usual class: cytotoxic; 410,000 tested, 0.76% active; AID 588856; further: potency means the concentration at half of the fitted maximal effect
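CellTiter-Glo luminescence gave cytotoxicity after 18 hours at 37 degrees C. The cells were HepG2 CAGA-GFP in 1% FBS DMEM, stimulated with 500 pg/mL TGF-beta after compound addition. %Activity was normalised to no-cell wells (complete cell-killing) and DMSO (no toxicity), and curves were fitted and classified.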
DT40 TDP1 no CPT – qHTS for Inhibitors of human tyrosyl-DNA phosphodiesterase 1 (TDP1): qHTS in cells in absence of CPT; Potency, µM (series often up to 46.2 µM), inactives show at the highest dose activity change, negative = growth inhibition, actives largely listed as inhibitors; DT40 Tdp1-/- hTDP1 cells, no CPT, ATP luminescence, 48 h; 420,000 tested, 15% active; further: potency means the concentration at half of the fitted maximal effect; on the % scale 0 is the no-effect control and ±100 the full control effect; nearly all actives have a fitted effect of over 55% in size
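Readout: luminescence from CellTiter-Glo after 30 min in the dark at RT. Cells: DT40 Tdp1-/- with stable hTDP1, 400/well. Exposure: compounds alone, ≥48 hr, 37 °C.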
* hit, by the source's call; i = inactive; ? = inconclusive; . = not tested or not shown. This is a sample that favours compounds with a hit; in the whole collection about 19% have one here. Unless noted, the call rests on the fitted dose curve; in most records, active means well fitted curve in the direction sought with a large enough effect; inconclusive means small, poorly fitted or top-dose-only effect, or another doubt; inactive means no such curve, though single readings can be large; an effect the other way counts as inactive or inconclusive.

SMILES | IL-1B inflam inh | ASM inhibitor | DT40 TDP1 CPT | TGFb inhibitor | HepG2 tox | DT40 TDP1 no CPT
Cc1cc(NC(=O)c2cccs2)cc(-c2nc3cc(Cl)ccc3o2)c1O | . | . | . | 17.7% | -3.4% | .
CN(CCO)C(=O)c1ccc(-c2nn(C)c(=O)c3ccccc23)cc1 | 28.3 | 0.2% | -20.7% | -23.6% | 0.2% | -8.8%
C/C(=N/NC(=O)C(O)(c1ccccc1)c1ccccc1)c1ccc([N+](=O)[O-])o1 | -3.1 | -4.2% | 20.6µM* | ? | -63.5% | 20.6µM*
COC(=O)c1ccc2c(c1)C(C)(C)C(/C=C/c1ccc(OC)c(OC)c1OC)=[N+]2C | -116.5* | 35.4% | 0.82µM* | 10µM* | -94.3% | 0.651µM*
O=C(NCc1cn2ccccc2n1)C1CCC(=O)N(Cc2ccccc2F)C1 (stereo unspecified) | 3.0 | -4.8% | 2.7% | 2.5% | -9.0% | 2.3%
CCOC(=O)CC(=O)CSc1nc2c(c(C)c1C#N)CCC2 | 11.0 | 32.7% | 14.6µM* | -3.1% | -5.7% | 7.31µM*
Cc1c(CN(C)C(=O)c2sc3cc(Cl)ccc3c2Cl)cnn1C | ? | -0.9% | 14.6µM* | -6.6% | -20.2% | 20.6µM*
CCCCOc1ccc(NC(=O)CCSc2nccn2C)cc1 | -17.6 | -2.6% | -23.2% | -17.4% | 4.3% | ?
O=S(=O)(NCCc1ccccc1)c1cnc(Cl)c(Br)c1 | -89.6* | -2.8% | -11.5% | -18.8% | 5.3% | -12.5%
C[C@H](O)[C@@H]1C(=O)N2CCc3ccc(-c4ccccc4)cc3[C@@H]2C[C@@H]1N(C)C(=O)c1ccc(C#N)cc1 | -15.7 | -8.9% | ? | -16.8% | 5.2% | ?
CC(=O)/C(=C/Nc1ccc(Oc2ccccc2)cc1)c1ccccc1 | ? | -0.3% | ? | -2.5% | -22.4% | 18.4µM*
Cc1nn(Cc2c(Cl)cccc2Cl)c(C)c1NC(=O)c1cnn2c(C(F)F)cc(-c3ccccc3)nc12 | 13.0 | -6.2% | 20.6µM* | -4.5% | -0.3% | ?
CCOC(=O)c1nc(Nc2ccc(C(C)=O)cc2)c2ccccc2n1 | -10.6 | 13.2% | 16.4µM* | -2.2% | -27.7% | 14.6µM*
Cc1cc2oc(=O)cc(CN3CCOCC3)c2c(C)c1Cl | 13.1 | -1.4% | -7.7% | 5.6% | -3.1% | -0.3%
Cc1ccc(CN2CCC(CNC(=O)Nc3ccc(Cl)cc3)C2)cc1 (stereo unspecified) | . | . | ? | 12.6µM* | -72.8% | ?
COc1cccc(-c2cnc3c(NC(C)=O)cc(-c4cc(OC)c(OC)c(OC)c4)cn23)c1 | 0.0 | . | ? | 26.0% | -37.8% | ?
COCc1cc(N2CCN(c3ccccc3F)CC2)nc(-c2ccccc2)n1 | 37.7 | -8.1% | ? | -0.2% | -6.2% | 11.6µM*
CCOC(=O)c1c(-c2ccccc2)csc1NC(=O)c1cc(S(=O)(=O)N2CCOCC2)ccc1C | -7.4 | -3.6% | 7.31µM* | 7.0% | 9.3% | ?
CCC(=O)c1c[nH]c(C(=O)N2CCN(c3ccccc3)CC2)c1 | 9.1 | 3.7% | 10.4% | 49.0% | -12.3% | -14.4%
COc1cc2nc(CN3CCC(Cc4ccccc4)CC3)[nH]c(=O)c2cc1OC | 11.0 | 7.5% | ? | 24.1% | 7.7% | ?
CN1CCN(NC(=O)C2CC2)CC1 | 25.7 | 2.1% | -8.4% | -1.5% | 8.0% | 1.2%
OC[C@@H]1CN(Cc2ccc(-c3ccccc3)cc2)C[C@H](n2cnc3c(N4CCCC4)ncnc32)O1 | -16.3 | . | 18.4µM* | ? | -24.4% | 20.6µM*
Oc1ccc(/C=N/n2c(-c3ccco3)csc2=Nc2cccnc2)c(O)c1 | 20.6 | . | 11.6µM* | ? | -24.5% | 14.6µM*
CCOC(=O)CC1C(=O)NCCN1c1nc2ccc(C)cn2c(=O)c1/C=C1\SC(=S)N(CC(C)C)C1=O (stereo unspecified) | 30.4 | -26.1% | ? | 185.4% | -16.9% | ?
Cc1ccc(-n2nc(C(=O)N3CCN(c4cccc(C(F)(F)F)c4)CC3)c(=O)n(C)c2=O)cc1 | . | . | ? | ? | -5.9% | 18.4µM*
SMILES | IL-1B inflam inh | ASM inhibitor | DT40 TDP1 CPT | TGFb inhibitor | HepG2 tox | DT40 TDP1 no CPT
NS(=O)(=O)c1ccc(O)c(NC(=O)c2ccc([N+](=O)[O-])o2)c1 | -61.0* | -0.1% | ? | -35.2% | -37.1% | ?
CCCCN(C)c1c(C)nc2ccc(C(=O)N3CCN(C(C)=O)CC3)cn12 | 71.9 | . | ? | -4.9% | -8.9% | ?
COC(=O)C(NC(=O)c1ccccc1)c1ccccc1 (stereo unspecified) | 16.9 | -2.7% | -14.8% | -1.0% | 9.4% | 2.5%
CCOc1cc(NC(=O)c2cccs2)c(OCC)cc1NC(=O)CCC(=O)NCC1CCCO1 (stereo unspecified) | -0.9 | -0.1% | -24.3% | -17.3% | -15.5% | ?
O=C(Nc1c(C(=O)N2CCN(c3ccccc3)CC2)oc2ccccc12)c1ccc(Br)o1 | . | . | 23.1µM* | -26.1% | 1.5% | 20.6µM*
CC(NC(=O)C1CCC(CNS(=O)(=O)c2ccccc2)CC1)c1ccccc1 (stereo unspecified) | 7.6 | 3.8% | 8.0% | -15.6% | -26.4% | -5.3%
CCN(CC)C(=O)C1=C(C)N(Cc2ccc(C(C)(C)C)cc2)C(=O)C(CC(=O)NCc2cccs2)C1 (stereo unspecified) | ? | . | 23.1µM* | -11.3% | -22.3% | 23.1µM*
CCc1ccc(NC(=O)N(Cc2cn(CC)c3ccccc23)C2CCCCC2)cc1 | . | . | 7.31µM* | ? | -58.2% | 11.6µM*
O=C(CCC(=O)N(CC(=O)NC1CCCCC1)CC1CCCO1)Nc1nccs1 (stereo unspecified) | -0.7 | 0.7% | -22.6% | -3.2% | 10.6% | -13.8%
COc1ccc(Cn2c(SCC(N)=O)nc3c(sc4ccccc43)c2=O)cc1 | . | . | ? | 38.1% | 2.3% | ?
COc1ccc(NC(=O)CN2CCN(c3nc(-c4ccc(F)cc4)cs3)CC2)c(OC)c1 | 25.6 | -11.5% | ? | ? | 0.2% | ?
C=CCC[C@@H](Cc1ccc(F)cc1)C(=O)OC[C@@H]1CCCN1C(=O)[C@@H](CC=C)CC(=O)N(CCO)Cc1ccccc1 | -73.2* | -8.0% | 16.4µM* | ? | 12.6µM* | 18.4µM*
Cn1c(=O)cc(Nc2ccccc2)[nH]c1=O | 28.2 | 4.9% | -16.2% | 5.9% | 2.9% | -17.6%
O=C(Nc1cccc(C(F)(F)F)c1)Nc1ccc2snnc2c1 | . | . | 3.66µM* | 7.08µM* | -56.8% | 5.17µM*
O=C(NCc1ccncc1)c1ccc(-c2ccc(F)c(F)c2)c2ccoc12 | -16.0 | . | 4.11µM* | -14.0% | -37.3% | 6.51µM*
O=C(CCNc1ccc(F)c(Cl)c1)c1ccco1 | -101.2* | 2.5% | 3.66µM* | ? | -87.9% | 6.51µM*
Cc1cccc(C)c1OCCCN1CCOCC1 | 16.6 | 6.0% | 0.2% | ? | 7.3% | 3.4%
COc1ccc(-c2cnc(N)nc2-c2ccc(OCc3ccccc3)cc2O)cc1 | ? | -5.9% | ? | 12.6µM* | -29.4% | ?
